This is part of a sample that, as a whole, favours compounds with a hit. Of some 83,000 tested, about 20% had one in any assay.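 How to read the values: 0–100, growth inhibition (40 = 60% inhibited); 0, no net growth; -100 to 0, cell death (-40 = 40% of starting cells died; -100 = all dead).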 Active and inactive are the calls of the source. The calls were made as follows: active = growth percent below 10; inactive = the rest.

The experiment concerns DU-145 prostate. Put plainly: NCI-60 one-dose screen, 48 h (100 = growth as untreated, 0 = no growth, -100 = all killed). Conditions: 10 µM unless noted.
As for `CC(C)(C)c1ccc(Cn2cc(CSc3nc4ccccc4s3)nn2)cc1`, the growth is 115% (inactive).

`CCN1CCN(Cc2ccc(Cc3ncc(F)c(-c4cc(F)c5nc(C)n(C(C)C)c5c4)n3)nc2)CC1`: the growth is 60.4% (inactive).

Take `CC(=O)NCC(=O)N1[C@@H]2CC[C@H]1c1ccc(Nc3ncc(C(F)(F)F)c(NC4CCC4)n3)cc12`: the growth is 41.7% [2.5 µM] (inactive).

With `O=C(NOCCO)c1cc(CN2OCCCC2=O)c(F)c(F)c1Nc1ccc(I)cc1F`, the growth was 56.7% (inactive).

For the compound `CC(C)CC(=O)Nc1n[nH]c2c1CN(C(=O)C1CCN(C)CC1)C2(C)C`, the growth was 15.2% (inactive).

For `Cc1ccc(N)cc1CN1C(=O)c2ccccc2C1=O`, the growth was 105% (inactive).

With `COCc1c(-c2ccc(NC(=O)Nc3cc(C(F)(F)F)ccc3F)c(F)c2)c2c(N)ncnn2c1CN1CCOCC1`, the growth is -4% (active).

As to `O=C(CNc1nc2ccccc2s1)Nc1ccc(-c2nc3ccccc3s2)cc1`, the growth is 106% (inactive).

As for `N#CC[C@H](C1CCCC1)n1cc(-c2ncnc3[nH]ccc23)cn1`, the growth is 62.8% (inactive).

Consider `C=CC(=O)Nc1cc2c(Nc3ccc(F)c(Cl)c3)ncnc2cc1C#CC(C)(C)N1CCN(C)CC1`, for which the growth is -98.9% (active).

As for `CC(=O)C1=C(C)NC(SCc2nnc(-c3ccc(C)cc3)o2)=NC1c1ccc(F)cc1` (centres undefined), the growth is 107% (inactive).

With `CNC(=O)c1ccc(Nc2ncc(C(F)(F)F)c(NCc3nccnc3N(C)S(C)(=O)=O)n2)cc1`, the growth is 7.63% (active).

Consider `C/C=C/C=N/NC(=S)Nc1ccccc1`, for which the growth was 104% (inactive).

With `COc1cc(N2CCC(N(C)C)CC2)ccc1Nc1ncc(Cl)c(Nc2ccccc2P(C)(C)=O)n1`, the growth was 0.609% (active).

The values above are taken from PubChem BioAssay (NCI).
